High-throughput results as filed in PubChem BioAssay.
The list is not random: actives were taken first. Their share in the collection is about 1.6%.
KCNQ2 inh – KCNQ2 (rat) channel inhibition | B-score at 10 µM | O88943 | 1.1% of 310,000 active | AID 2156 | CHO-K1 KCNQ2, FluxOR thallium flux, 20 min; stronger effect = lower value;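 active = fluorescence ratio B-score at most minus 3 library SDs, with starting brightness B-score within 2 library SDs, cut at about -5.5 in these data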
Target sequence (O88943 whole entry, looked up): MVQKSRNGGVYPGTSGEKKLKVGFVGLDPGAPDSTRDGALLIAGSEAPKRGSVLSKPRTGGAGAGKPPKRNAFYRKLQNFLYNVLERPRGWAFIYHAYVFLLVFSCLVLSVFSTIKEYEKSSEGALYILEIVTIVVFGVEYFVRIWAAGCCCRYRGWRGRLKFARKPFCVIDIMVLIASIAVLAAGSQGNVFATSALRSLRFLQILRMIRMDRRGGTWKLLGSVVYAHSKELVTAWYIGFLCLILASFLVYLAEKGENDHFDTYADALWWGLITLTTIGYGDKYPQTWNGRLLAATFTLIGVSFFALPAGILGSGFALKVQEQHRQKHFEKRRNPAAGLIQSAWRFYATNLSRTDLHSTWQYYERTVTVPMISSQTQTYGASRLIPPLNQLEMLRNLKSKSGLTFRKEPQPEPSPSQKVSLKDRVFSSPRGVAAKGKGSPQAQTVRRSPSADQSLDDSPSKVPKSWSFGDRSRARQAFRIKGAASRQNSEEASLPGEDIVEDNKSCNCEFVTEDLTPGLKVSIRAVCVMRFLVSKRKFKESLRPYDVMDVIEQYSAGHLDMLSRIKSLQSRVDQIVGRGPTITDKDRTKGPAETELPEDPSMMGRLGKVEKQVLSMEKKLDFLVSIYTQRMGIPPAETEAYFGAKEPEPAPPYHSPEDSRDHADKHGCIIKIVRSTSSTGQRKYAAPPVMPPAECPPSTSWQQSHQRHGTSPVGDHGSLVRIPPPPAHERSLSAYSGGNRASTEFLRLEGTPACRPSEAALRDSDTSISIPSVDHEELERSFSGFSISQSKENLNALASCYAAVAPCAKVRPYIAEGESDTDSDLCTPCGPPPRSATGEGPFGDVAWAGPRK
KCNQ2 enhance – KCNQ2 (rat) channel potentiation. O88943. CHO-K1 KCNQ2, FluxOR thallium flux fluorescence; stronger effect = higher value. B-score at 10 µM. 0.54% of 310,000 active. AID 2239;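 active = fluorescence ratio B-score at least 3 SD of library B-scores, with initial fluorescence B-score within 3 of them, cut at about 5.3 in these data; same plate scores as AID 2156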;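 also: B-score of peak minus minimum over baseline fluorescence ratio after K+ and Tl+ stimulus; positive B-score means potentiation of KCNQ2 with more thallium influx and brighter signal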
Kir21 conf inh – confirmation of mouse Kir2.1 potassium channel inhibitors; shares compounds with KCNQ2 enhance; Kir2.1-expressing cells, FluxOR thallium flux fluorescence; stronger effect = lower value; Tl flux remaining, % of negative control (stronger effect = lower value), % at 10 µM; 41% of 2,300 active; AID 2032;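 active = Primary-screen hit whose thallium flux fell at least 3 control SD below untreated wells in both duplicates, with normal baseline fluorescence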;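 also: 0% = blank wells without stimulus and 100% = stimulated no-compound controls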
HEK293 Tl flux – parental HEK293 activity in Kir2.1 inhibitor counter-screen. 19% of 2,300 active. AID 2105. shares compounds with KCNQ2 enhance. parental HEK293 cells, FluxOR thallium flux fluorescence; 0% = unstimulated blank wells. FluxOR signal as % of negative control (100 = no effect), % at 10 µM;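 active = dye signal at least 3 control SD above or below untreated wells in both duplicates, raw fluorescence within 3, either direction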;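 also: percent is based on the flux ratio of peak minus minimum fluorescence over baseline F0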
CHO-K1 ctr – counter-screen for KCNQ2 potentiators: effect in parental CHO-K1 cells | shares compounds with KCNQ2 enhance | FluxOR thallium flux fluorescence; zero = vehicle mean+3SD, 100% = vehicle-minus-blank window | activity increase over 3SD of controls, % at 10 µM | 43% of 1,200 active;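 active = signal rise of at least 3 SD above the untreated control mean, in both duplicate wells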;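 also: counter screen of KCNQ2 potentiator hits so any rise reflects channel-independent effects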
KCNQ1 sel pot – tests whether KCNQ2 potentiators also act on human KCNQ1 | shares compounds with KCNQ2 enhance | CHO KCNQ1 stable, FluxOR thallium flux fluorescence; beyond 3SD, as % of vehicle-control signal | activation over 3SD threshold, % at 10 µM | 28% of 1,200 active | AID 2283;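 active = fluorescence ratio rise of at least 3 SD of vehicle wells above their mean, in both replicate wells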;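 also: 0% = vehicle mean plus 3 SD and 100% = vehicle minus unstimulated blank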
KCNQ2 pot confirm – rat KCNQ2 channel potentiator confirmation. shares compounds with KCNQ2 enhance. potentiation, less the hit threshold, % at 10 µM. 68% of 1,200 active. CHO-KCNQ2 cells, FluxOR thallium flux fluorescence;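 active = fluorescence ratio rising 3 SD or more over the vehicle control mean in both replicates, plus primary screen hit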;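 also: peak minus minimum thallium fluorescence divided by baseline after K/Tl stimulus; 0% = vehicle mean plus 3 SD and 100% = vehicle minus unstimulated blank difference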
Kir21 spec – selectivity of KCNQ2 potentiators: effect on mouse Kir2.1; shares compounds with KCNQ2 enhance; HEK293 Kir2.1, FluxOR thallium flux fluorescence; activity over 3SD threshold, % at 10 µM; 2% of 1,200 active;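 active = fluorescence ratio rise of at least 3 SD above the vehicle-control mean, seen in both replicates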;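 also: 0% = vehicle mean plus 3 SD and 100% = vehicle minus no-stimulus blank window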
KCNQ2 W236L MoA – potentiates the retigabine-insensitive rat KCNQ2 W236L mutant channel; CHO KCNQ2-W236L, automated patch clamp current; 10% of 940 active; current increase over 3SD of negative controls (%), stronger effect = higher value, % at 25 µM; shares compounds with KCNQ2 enhance;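 active = current increase at least 3 SD of the untreated controls above them in both duplicate recordings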
Active calls of the source: *; i = inactive; · = no result shown.

SMILES	KCNQ2 inh	KCNQ2 enhance	Kir21 conf inh	HEK293 Tl flux	others
COc1ccc(/C=N/Nc2cc(C)nc3ccccc23)cc1	i	·	35%*	i
COc1ccccc1-n1c(SCC(=O)NCc2ccc3c(c2)OCO3)nc2cc([N+](=O)[O-])ccc21	i	·	·	·
C=CCSc1nnc(NC(=O)c2nc(SCC)ncc2Cl)s1	i	2.4	·	·
NC(=O)C(c1ccc(Cl)cc1)c1ncc(C(F)(F)F)cc1Cl (centres undefined)	i	3.4	·	·
FC(F)(F)c1nnc(Nc2ccc(Cl)cc2)s1	i	3.1	·	·
O=C(NCCCN1CCOCC1)c1ccc(CSc2ccc(Cl)cc2)cc1	i	0.59	62%*	i
Cc1ccc2nc(Cl)c(CNCc3ccccc3)cc2c1	i	·	20%*	i
CCOC(=O)C1(CC2CCCCO2)CCN(Cc2cc3ccccc3[nH]2)CC1 (centres undefined)	i	8.4*	·	·	CHO-K1 ctr=-29;KCNQ1 sel pot=-10;KCNQ2 pot confirm=-24;Kir21 spec=-60
CCCN(c1nc(C)cc(OC)n1)S(=O)(=O)c1ccccc1	i	·	50%*	i
CC1(C)C(C=C(Cl)Cl)C1C(=O)N1CCN(Cc2ccccc2)CC1 (centres undefined)	i	·	·	·
COc1ccc(-c2nc3ccccc3[nH]2)cc1	i	·	·	·
CCc1ccc(NC(=O)C2CCCCC2C(=O)O)cc1 (centres undefined)	i	0.17	·	·
O=c1c2cccnc2[nH]c(=S)n1CCC1=CCCCC1	i	12*	i	278%*	CHO-K1 ctr=7.6*;KCNQ1 sel pot=-14;KCNQ2 pot confirm=48*;Kir21 spec=-23;KCNQ2 W236L MoA=i
O=C(CSc1ccc(-c2ccccn2)nn1)Nc1ccc(F)c(F)c1	i	·	·	·
O=C(Cc1cccc(C(F)(F)F)c1)Nc1ccccc1N1CCCC1	i	11*	i	i	CHO-K1 ctr=-11;KCNQ1 sel pot=-21;KCNQ2 pot confirm=60*;Kir21 spec=-52;KCNQ2 W236L MoA=i
CC(C1CC1)N(Cc1ccccc1)C(=S)Nc1ccccc1Cl (centres undefined)	i	1.4	·	·
COC(=O)c1sccc1NC(=S)NCc1ccc(Cl)cc1	i	7.2*	i	212%*	CHO-K1 ctr=2.7*;KCNQ1 sel pot=-20;KCNQ2 pot confirm=38*;Kir21 spec=-22;KCNQ2 W236L MoA=i
CN(C)c1ccc(NC(=O)CCCc2ccccc2)cc1	i	5.5*	i	i	CHO-K1 ctr=13*;KCNQ1 sel pot=-16;KCNQ2 pot confirm=-15;Kir21 spec=-33;KCNQ2 W236L MoA=i
COc1ccc(C)cc1NC(=O)C(NC(=O)c1cc(OC)c(OC)c(OC)c1)C(C)C (centres undefined)	i	0.31	·	·
COc1ccccc1CCNC(=O)CCn1nc(C)c2c(C)n(-c3ccccc3)nc2c1=O	i	·	·	·
CCn1c(SCC(=O)c2ccc(Cl)cc2)nnc1-c1cccs1	i	0.11	·	·
CCCCCCCCN1[C@@H](CC(=O)OCC)c2cc(F)ccc2S1(=O)=O	i	·	·	·
CC(=O)N(C1CC(C)C(C#N)(C#N)C1(C#N)C#N)N(C)C (centres undefined)	i	24*	i	63%*
CC1(C)Nc2ccc(O)cc2-c2c1ssc2=S	i	·	40%*	i
CN(C)c1ccc(NC(=O)Cc2ccccc2)c2ccccc12	i	5.3*	i	i	CHO-K1 ctr=-4;KCNQ1 sel pot=-31;KCNQ2 pot confirm=10*;Kir21 spec=-23;KCNQ2 W236L MoA=i
SMILES	KCNQ2 inh	KCNQ2 enhance	Kir21 conf inh	HEK293 Tl flux	others
O=C(NNC1=C(C(=O)C(F)(F)F)CCC1)c1cccnc1	i	20*	i	64%*	CHO-K1 ctr=-16;KCNQ1 sel pot=-19;KCNQ2 pot confirm=35*;Kir21 spec=-21
CCn1c(SCC(=O)NC(=O)c2ccccc2OC)nc2ccccc21	i	1.5	·	·
COc1cc2c(cc1OC)CN(CCC(C)c1ccc(Cl)cc1)CC2 (centres undefined)	i	0.03	·	·
CCc1nc(C)cn1S(=O)(=O)c1cc(Br)c(C)cc1OC	i	·	35%*	i
c1ccc(Cc2ccc(OCCCNC3CCCC3)cc2)cc1	i	0.67	44%*	i
Cc1ccccc1CSc1nccn1-c1ccccc1	i	·	·	·
COc1cc(OC)cc(C(=O)NNc2nc3cc4c(cc3s2)OCO4)c1	i	2.1	·	·
Cc1csc(NC(=O)CSc2nc(C(C)C)nc3ccccc23)n1	i	6.2*	·	·	CHO-K1 ctr=18*;KCNQ1 sel pot=-29;KCNQ2 pot confirm=1.0*;Kir21 spec=-70;KCNQ2 W236L MoA=i
CCOC(=O)/C(C)=N/NC(=O)c1ccc([N+](=O)[O-])cc1	i	5.1	·	·
Cc1ccc(N2C(=O)CC(N3CCN(c4ccccn4)CC3)C2=O)cc1 (centres undefined)	i	·	·	·
O=C(NC1CCCc2ccccc21)c1cncc(Br)c1 (centres undefined)	i	0.18	·	·
CN(C)S(=O)(=O)n1cc(/C=C(\NC(=O)c2ccccc2F)C(=O)N2CCCC2)c2ccccc21	i	0.05	·	·
COc1ccc(Br)cc1CN(C)CC(O)COc1ccc(Br)cc1 (centres undefined)	-6.3*	-6.3	70%*	i
COC(=O)C1=C(C)N(c2ccc(OC)c(OC)c2)C(=O)/C1=C\c1ccco1	i	0.96	·	·
CC(C)CCNC(=O)C(=O)NCc1ccccc1	i	·	·	·
COc1ccc(Nc2nc(N3CCCCC3)nc3ccccc23)c(OC)c1	i	·	i	i
Cc1ccc(C(=O)NCC(=O)OCCOc2ccccc2Cl)cc1	i	·	·	·
CC1C(=O)C(C)C(c2ccc3c(c2)OCO3)NC1c1ccc2c(c1)OCO2 (centres undefined)	i	·	·	·
COc1ccc(CNCc2cccc(Cl)c2)cc1	i	0.35	·	·
Cc1cc(NS(=O)(=O)c2ccc(NC(=O)CCSc3ccc(F)cc3)cc2)nc(C)n1	i	·	·	·
CN(C)S(=O)(=O)c1ccc(N2CCCC2)c(C(=O)Nc2ccc(C(N)=O)cc2)c1	i	·	·	·
CCOC(=O)N1CCN(CCC(=O)c2ccc(OC)cc2)CC1	i	·	·	·
CN(C)CC/C=C1\c2ccc(F)cc2Sc2cc(F)c(Cl)cc21	i	·	·	·
COc1cc(/C=C(/NC(=O)c2ccccc2)C(=O)Nc2ccc(O)cc2)c([N+](=O)[O-])cc1OC	i	0.84	·	·
Cc1ccc(S(=O)(=O)N2CC=C(C(=O)NCc3ccc(F)cc3)CC2)cc1	i	0.02	·	·
